Test results: PubChem BioAssay AID651719 (The Scripps Research Institute Molecular Screening Center, 2012)
Among all 360,000 compounds or so, about 1,600 (0.44%) were called active.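 The calls were made as follows: active = inhibition above the screen-wide average plus 3 SD (cut at about 13% in these data); inactive = the rest.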 Many of the other results were omitted from the sample, so actives are more common in it than they were.

biological target: Galanin receptor type 3 (Homo sapiens) (UniProt O60755); assay: blockers of human galanin receptor 3 – cell-based, fluorescence readout, primary screen (AID 651719); conditions: HEK293 GalR3-CNG cAMP membrane potential fluorescence; at 3 µM; active compounds read high; galR3 body fused to GalR1 C-terminus;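 also: forskolin and galanin both at EC90 stimulate the cells; cAMP rise reported by CNG channel membrane potential dye signal; 0% = forskolin plus galanin with DMSO and 100% = forskolin alone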
Sequence (O60755 1-299 limits assumed): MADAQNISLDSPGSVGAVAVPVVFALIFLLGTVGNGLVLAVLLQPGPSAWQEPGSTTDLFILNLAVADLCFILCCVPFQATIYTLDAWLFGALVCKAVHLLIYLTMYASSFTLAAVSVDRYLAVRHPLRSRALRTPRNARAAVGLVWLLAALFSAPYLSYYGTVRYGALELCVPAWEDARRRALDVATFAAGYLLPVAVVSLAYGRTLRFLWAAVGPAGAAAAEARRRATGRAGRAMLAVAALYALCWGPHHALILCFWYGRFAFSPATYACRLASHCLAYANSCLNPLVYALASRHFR

| Structure (SMILES) | inhibition |
| --- | --- |
| CC(C)OC(=O)CC(=O)CC(O)c1cccc([N+](=O)[O-])c1 (configuration not stated) | -6.46% (inactive) |
| COc1ccc(N(C(=O)CNC(=O)c2ccco2)C(C(=O)NCC2CCCO2)c2ccccc2)cc1Cl (configuration not stated) | 17.1% (active) |
| CC1(C(=O)NS(=O)(=O)c2ccccc2)CCN1C(=O)Cc1ccc(-c2ccccc2)cc1 (configuration not stated) | 0.25% (inactive) |
| CCOc1ccc(C(=O)Nc2ccc(CN3CCOCC3)cc2)cc1Cl | -8.84% (inactive) |
| CCOC(=O)Cn1c2c(n(-c3ccc(F)cc3)c1=O)C=C(c1ccccc1)[C@@H](C)C(C(=O)N(C)C1CCCCC1)=C2 | -7.9% (inactive) |
| Nc1ncnc2c1ncn2C1OC(CO)CC1O (configuration not stated) | 53.3% (active) |
| O=C(NCc1ccccc1)[C@H]1CCCN1C(=O)[C@@H]1CCCN1C(=O)c1ccc(Cl)cc1Cl | -7.72% (inactive) |
| C[C@H](O)[C@@H]1CN2CCc3ccc(-c4ccc5c(c4)OCO5)cc3[C@@H]2C[C@@H]1N(C)C(=O)C1CCCCC1 | -7.4% (inactive) |
| CSc1nc2c(c(=O)[nH]1)C(c1cccc(Cl)c1Cl)CC(=O)N2 (configuration not stated) | 12.2% (inactive) |
| O=C(CC(c1ccccc1)c1ccccc1)NCC(O)c1ccc([N+](=O)[O-])cc1 (configuration not stated) | -3.68% (inactive) |
| CCn1c(-c2cc(OC)ccc2OC)csc1=Nc1c(C)n(C)n(-c2ccccc2)c1=O | 12.9% (active) |
| COC(=O)Cc1nnn2c1[C@H](C)[C@@H](OC)c1cc(Br)ccc1-2 | -5.13% (inactive) |
| CC[C@H](C)[C@H]1CNC(=O)C(=O)N1CC1CCN(CCc2ccc(OC)c(OC)c2)CC1 | 1.44% (inactive) |
| COc1ccc(NS(=O)(=O)c2ccc(NC(=O)c3ccc(N(C)S(C)(=O)=O)cc3)cc2)cc1 | 82.7% (active) |
| COc1ccc(C(C)(O)c2nc(-c3ccc(C)c(C)c3)cs2)cc1 (configuration not stated) | -5.12% (inactive) |
| O=C(Nc1ccccc1Cl)/C(Cl)=C(\Cl)S(=O)c1ccccc1 (configuration not stated) | 16.2% (active) |
| C=CCC1(CC=C)CCCN1C(=O)c1cc(COc2ccc(-n3cncn3)cc2)on1 | 80.6% (active) |
| O=C(NCc1ccncc1)C(=O)NCc1ccco1 | -2.62% (inactive) |
| CC(C)(C)NCc1cc(Br)ccc1OC1CCCC1 | -9.54% (inactive) |
| O=C1COc2ccc(C(=O)COC(=O)c3ccccc3Cl)cc2N1 | -5.73% (inactive) |
| COC(=O)c1ccc(CN2C(=O)[C@]3(OCCC=C[C@H]3C)c3c(Br)cccc32)cc1 | -6.8% (inactive) |
| COc1ccccc1NC(=S)N1CCN(C(c2ccccc2)c2ccccc2)CC1 | -3.76% (inactive) |

| Structure (SMILES) | inhibition |
| --- | --- |
| COc1ccc(-c2[nH]nc3c2C(c2ccncc2)C(C#N)=C(N)O3)cc1 (configuration not stated) | 16.3% (active) |
| CC(=O)C1=C(C)N(Cc2ccc(Cl)cc2)C(=S)NC1c1ccc(F)cc1 (configuration not stated) | -2.41% (inactive) |
| O=C(O)Cn1c(Cc2ccccc2)nc2ccccc21 | -10.6% (inactive) |
| CCc1ccc(-c2nc(SCC(=O)NC3CCCC3)n[nH]2)cc1 | 24.9% (active) |
| CCCn1nc(C(=O)NNC(=O)CCOc2ccccc2OCC)c2ccccc2c1=O | -2.63% (inactive) |
| O=c1[nH]c(-c2ccccc2)cn1C1CCN(Cc2ccc(-c3nc4ccc(F)cc4nc3-c3ccccc3)cc2)CC1 | -7.59% (inactive) |
| NC(=O)c1ncn([C@@H]2O[C@H](C(=O)O)[C@@H](O)[C@H]2O)n1 | -7.36% (inactive) |
| CN1C(=O)C(Br)(Br)CC1c1cccnc1 (configuration not stated) | -8.3% (inactive) |
| COc1ccc(C2OCC3(CO2)SC(=O)NC3=O)cc1OC (configuration not stated) | -2.1% (inactive) |
| COc1cccc(NC(=O)N(C)C[C@@H]2OCc3cn(nn3)CCCC(=O)N([C@@H](C)CO)C[C@H]2C)c1 | -0.11% (inactive) |
| COc1ccc(CC(=O)Nc2ccccc2NC(=O)c2ccco2)cc1OC | -2.83% (inactive) |
| CCCCCCCCN1C(=O)[C@@H](CC(=O)NCc2ccc(C)o2)C[C@@]2(C(=O)OC)C1=C[C@H](C(C)(C)C)O[C@@H]2C | -4.99% (inactive) |
| O=C(NCc1ccccc1)[C@H]1CCCN1C(=O)[C@H]1CCCN1C(=O)N1CCOCC1 | -7.58% (inactive) |
| CCOC(=O)c1c(NC(=O)CSc2nccc(=O)[nH]2)sc(C)c1C | 14.3% (active) |
| COC(=O)[C@]12C[C@H](CC(=O)NCc3ccc(C)o3)C(=O)N(CCC3=CCCCC3)C1=C[C@H](C(C)(C)C)O[C@@H]2C | -7.34% (inactive) |
| CCOC(=O)CNC(=O)N(C)[C@H]1C[C@H]2c3[nH]c4c(-c5ccc6c(c5)OCO6)cccc4c3CCN2C(=O)[C@H]1[C@H](C)O | -5.71% (inactive) |
| CSc1nc(N)c(C#N)c(-c2ccccc2Cl)c1C#N | 13.6% (active) |
| CCCNC(=O)C1(C)CCN1C(=O)Cc1ccc(-c2ccccc2)cc1 (configuration not stated) | -4.21% (inactive) |
| CCN(CC(=O)NCc1ccc(Cl)cc1)C(=O)CSc1ccccc1 | 46.6% (active) |
| CN(Cc1cccnc1)C(=O)c1cc(COc2ccc3ncccc3c2)on1 | 91.7% (active) |
| O=C(CC1C(=O)NCCN1CC(c1ccccc1)c1ccccc1)NCC1CCOCC1 (configuration not stated) | -1.82% (inactive) |
| CCN1C(=O)N[C@@H]2C[C@H](C(=O)N3CCCC3)[C@H](C)[C@H](c3ccccc3)C[C@@H]21 | -5.5% (inactive) |

| Structure (SMILES) | inhibition |
| --- | --- |
| CC(Nc1ccc([N+](=O)[O-])cc1[N+](=O)[O-])c1ccccc1 (configuration not stated) | -6.77% (inactive) |
| COc1ccc(/C=C/C(=O)OCC(=O)N2CCN(S(=O)(=O)c3ccc(C)cc3C)CC2)cc1OC | -2.95% (inactive) |
| N#CC1=C(N)Oc2n[nH]c(CSc3ccccc3)c2C12C(=O)Nc1ccccc12 (configuration not stated) | -2.39% (inactive) |
| Cc1cc(C)c(C#N)c(SCc2[nH]nc3c2C(c2ccccc2)C(C#N)=C(N)O3)n1 (configuration not stated) | 34.7% (active) |
| C#Cc1ccc(NC(=O)C2(C)CCN2C(=O)Cc2ccc(-c3ccccc3)cc2)cc1 (configuration not stated) | 44.5% (active) |
| CCOC(=O)C1CSCCS(=O)(=O)N1Cc1ccc(Cl)cc1 (configuration not stated) | -4.45% (inactive) |
| N#Cc1c(N)nc2c3c(sc(=N)c2c1N)NC(=O)CC3c1ccccc1Cl (configuration not stated) | 62.4% (active) |
| Cn1cnc([N+](=O)[O-])c1Sc1ccccc1 | -2.26% (inactive) |
| Nc1nc2c(ncn2[C@@H]2O[C@H](C(=O)N[C@@H](Cc3ccccc3)C(=O)NCc3ccccc3)[C@@H](O)[C@H]2O)c(=O)[nH]1 | -5.49% (inactive) |
| Cn1cnc([N+](=O)[O-])c1Sc1n[nH]c(N)n1 | -10.2% (inactive) |
| CCOC(=O)C1=C(C(=O)OCC)C2N(Cc3ccc(C#N)cc3)c3ccccc3[C@@]23C[C@@H](C(=O)OC)N(S(=O)(=O)c2ccc(F)cc2)C3=N1 (some centres not stated) | -4.3% (inactive) |
| COC(=O)Cc1ccc(OCC(=O)Nc2ccc(OC(F)(F)F)cc2)cc1 | 0.64% (inactive) |
| CN(NC(=O)c1ccccc1F)c1nc(C(F)(F)F)nc2ccccc12 | 0.05% (inactive) |
| COc1ccc(-c2csc(-c3cccs3)n2)cc1OC | 14.8% (active) |
| Cc1cccc(NC(=O)c2ccc(S(=O)(=O)N(C)c3ccccc3)cc2)n1 | -6.82% (inactive) |
| CC(=O)N1C[C@@H](CO)[C@@H](N(C)C(=O)C(C)(C)C)C[C@H]1c1ccccc1Br | -3.56% (inactive) |
| COc1ccc(NS(=O)(=O)c2ccc(C(=O)Nc3c(C)n(C)n(-c4ccccc4)c3=O)cc2)cc1 | -0.08% (inactive) |
| CSc1ccc(Oc2cccc3c2S(=O)(=O)N([C@H](C)c2ccccc2)C[C@@H](COCc2ccccc2)O3)cc1C | -3.93% (inactive) |
| CC(C)C[C@H](NC(=O)CC1CCCC1)C(=O)N1CCC[C@H]1C(=O)NCc1ccccc1 | 1.69% (inactive) |
| O=C(C(=O)N1CCC(CNC(=O)c2cccnc2Cl)CC1)c1cccs1 | -2.12% (inactive) |
| Cc1cc(N2CCN(C(=O)OC(C)(C)C)C[C@H]2C)ccc1N1CCN(Cc2ccccc2)[C@H](C)C1 | -6.01% (inactive) |
| O=C(NS(=O)(=O)c1cccs1)[C@H]1O[C@@H](n2ccc(=O)[nH]c2=O)[C@H](O)[C@@H]1O | -5.05% (inactive) |

| Structure (SMILES) | inhibition |
| --- | --- |
| Cc1ccc(S(=O)(=O)N2CCCCC2)cc1NC(=O)[C@@H]1CCCN1C(=O)c1cccs1 | -1.7% (inactive) |
| O=C1[C@@H](c2ccccc2)[C@@H](c2ccccc2)N1c1ccccc1 | -1.03% (inactive) |
| COC(=O)c1c(-c2ccc(OC)cc2)c2c(c3c4cc(OC)ccc4n(S(=O)(=O)c4ccc(F)cc4)c13)C(=O)N(C)C2 | -4.47% (inactive) |
| O=C(N[C@H](C(=O)N1CCC[C@H]1C(=O)NCCc1ccccc1Cl)c1ccccc1)c1ccccc1 | -7.99% (inactive) |
| Cc1ccc(S(=O)(=O)N2CCN(C(=O)COC(=O)c3c(C)noc3C)CC2)c(C)c1 | -3.17% (inactive) |
| COC(=O)c1cc2c(c3c4cc(F)ccc4n(S(=O)(=O)c4ccccc4)c13)C(=O)N(Cc1ccccc1OC)C2 | -5.48% (inactive) |
| CCN(CC(=O)Nc1cc(Cl)ccc1C)C(=O)CSCc1ccccc1 | -6.08% (inactive) |
| O=S1(=O)c2c(cccc2N2CCCC2)O[C@H](COCc2ccccc2)CN1C1CC1 | -3.31% (inactive) |
| O=C(NCc1ccccc1)[C@H]1CCCN1C(=O)[C@H]1CCCN1C(=O)c1cc(F)cc(F)c1 | -0.96% (inactive) |
| COc1cccc(CC(=O)N2CCN(C(=O)C(=O)c3cccc(C(F)(F)F)c3)CC2)c1 | 1.16% (inactive) |
| COc1cc(C(=O)Nn2c(CC(C)C)nc3ccccc3c2=O)cc(OC)c1OC | -0.49% (inactive) |
| COCc1c(C(=O)N/N=C\c2cccnc2)nnn1-c1nonc1N | -5.53% (inactive) |
| Cn1c(N)c(C(=O)COC(=O)c2cnc(Cl)c(Cl)c2)c(=O)n(C)c1=O | 18.3% (active) |
| CSc1ccc(-c2c(C#N)c(N)nc3c2c(C)nn3-c2ccccc2)cc1 | -3% (inactive) |
| COc1ccccc1-c1ccc([C@@H]2C[C@H]3[C@H](CON3C)CN2S(=O)(=O)c2cc(Cl)cc(Cl)c2)cc1 | -6.77% (inactive) |
| COC(=O)C(C(=O)OC)c1ccccc1NS(=O)(=O)c1cccc2ccccc12 | -6.36% (inactive) |
| CCCc1nc2c([nH]1)C(c1cccnc1)C(C#N)=C(N)O2 (configuration not stated) | -0.27% (inactive) |
| Nc1nc(NCC(=O)O)nc(N2CCCCCC2)c1[N+](=O)[O-] | 15.1% (active) |
| CC(=O)c1ccc(NC(=O)C(C)N(C)CC(=O)Nc2ccccc2Cl)cc1 (configuration not stated) | -3.44% (inactive) |
| Cc1cc(C)c(C#N)c(SCc2ccc3c(c2)OCO3)n1 | -0.74% (inactive) |
| CCCCCCCCN1C(=O)[C@@H](CC(=O)NCc2ccccc2)C[C@@]2(C(=O)OC)C1=C[C@H](C(C)(C)C)O[C@@H]2C | -6.16% (inactive) |
